# Not all results are given here.
# aSyn 5UTR act: Activators via SNCA 5'UTR binding, MLPCN; hit rate 7.1% among 300,000; activity score, % (tested at 7.5 µM), hits read low; AID 1814, 2009; alpha-synuclein 5'UTR reporter, activators screen; in the data active = activity score below about -60%
# Starred values were filed as active, the others as inactive.
SMILES,aSyn 5UTR act
COc1ccc(C(=O)N/N=C(/C)c2cccc(NC(=O)c3ccccc3F)c2)cc1,-79*
CN(C)Cc1c(C(=O)N/N=C/c2ccc(OCc3c(F)cccc3Cl)cc2)nnn1-c1nonc1N,-76*
Cc1cccc(/C=C(\c2nc3ccccc3[nH]2)S(=O)(=O)c2ccccc2)c1,-118*
O=C(CSc1nccn1-c1ccc(F)cc1)Nc1ccc2c(c1)OCO2,-65*
COc1ccc(Oc2ccc(-c3ccn[nH]3)cc2)cc1,-76*
CC(=O)Nc1cccc(OCCCNC(=O)c2ccc(C(C)(C)C)cc2)c1,-72*
COc1ccc(C(CC(=O)c2ccccc2)S(=O)(=O)c2ccc(C)cc2)cc1 (centres undefined),-186*
OCCCNc1cc(-c2ccnc(Nc3cccc(Cl)c3)n2)ccn1,110
CCOC(=O)CSc1nc(-c2ccc3c(c2)OCO3)ccc1C#N,-113*
Clc1ccc(-c2csc(N3CCC(c4ccccc4)C3)n2)cc1 (centres undefined),-226*
CC(C)N(C(=O)CSc1ncnc2sc(-c3ccccc3)cc12)C(C)C,-88*
O=C(c1ccc2nc(N3CCCCC3)sc2c1)N1CCN(c2ccccn2)CC1,-112*
O=C(CC(SCCO)c1ccc2c(c1)OCO2)c1cccs1 (centres undefined),-193*
Clc1ccc(COc2ccccc2-c2ccnc3ncnn23)cc1,-75*
CCCCCOc1ccc(C(=O)CCN2CCOCC2)cc1,-72*
CC(C)OC(=O)/C(C#N)=C/c1cn(Cc2ccccc2)c2ccccc12,75
O=C(NCC(=O)N1CCCCC1)c1ccc(Cl)cc1Cl,-117*
O=S(=O)(c1ccc(-c2nnc(SCc3nnc(-c4ccccc4)o3)o2)cc1)N1CCCC1,-117*
COc1ccc(C(=O)Nc2cc(Cl)ccc2OC(=O)c2ccc(OC)cc2)cc1,-158*
CCc1ccc(/C=N/NC(=O)c2c[nH]c3ccccc23)s1,-132*
CC1CC2(C)Oc3ccccc3CC2C(C)C1CNCCCN(C)C (centres undefined),106
CC1CC(=O)c2cnc(Nc3ccccc3)nc2C1 (centres undefined),-134*
Cn1c2ccccc2c(=O)c2ccc(C#Cc3ccccn3)cc21,-137*
C#CCN1C(=O)S/C(=C\c2ccc(-c3ccc(C(=O)O)cc3C)o2)C1=O,-191*
CN(C)c1ccc(/C=C2\SC(=O)N(CCc3nnc(N)s3)C2=O)cc1,80
SMILES,aSyn 5UTR act
Cc1ccc(-c2ocnc2C(=O)Nc2nc(C)cs2)cc1,-91*
CC(NC(=O)Nc1ccc2c(c1)OCO2)C1CCCO1 (centres undefined),-112*
Fc1ccc2c(c1)/C(=N/Nc1ccccn1)CCS2,-72*
COc1ccc(C(=O)COC(=O)c2cc(=O)[nH]c3ccccc23)c(OC)c1,-131*
COc1ccc(CNc2nc(Cl)c(C#N)s2)cc1,-95*
Cc1nc(-c2ccc(Cl)cc2)sc1C1(C)CC(c2ccccc2)=NO1 (centres undefined),-134*
Cc1nc2ccc(C(=O)Nc3cccc([N+](=O)[O-])c3)cc2s1,-127*
Cc1nc2cc(-c3ccccc3)[nH]n2c(=O)c1C,-114*
CN(C)c1ccc(/C=N/c2cc(-c3ccccc3)nn2-c2ccccc2)cc1,-133*
CCOc1ccc(OCc2ccc(C(=O)N3CCOCC3)cc2)cc1,-91*
CC1CC(C)CN(C(=O)c2cc3cc(Br)cc(Br)c3o2)C1 (centres undefined),-121*
CC(=O)OCc1nc2ccccc2s1,-136*
CC(C)(C)c1ccc(/C=C2\SC(=O)N(CCNC(=O)c3cccc(S(=O)(=O)N4CCOCC4)c3)C2=O)cc1,-89*
COc1cc2cc(-c3ccc(O)cc3O)nc(C)c2cc1OC,-116*
CCn1cnc2cc(NCc3ccc(C)cc3)ccc21,-128*
O=C(Nc1ccc(N2CCOCC2)c2nonc12)C1CCCC1,-142*
Cc1cnc(C(=O)Nc2ccc(F)cc2)cn1,-101*
CCSc1nnc(Nc2ccc(C)cc2)s1,-161*
CSc1ccc(C2C(C(=O)c3ccco3)=C(O)C(=O)N2c2nnc(SC)s2)cc1 (centres undefined),-62*
N#C/C(=C\C1CC=CCC1)c1nc2ccccc2[nH]1 (centres undefined),-66*
Cc1ccc(-c2csc(CC(N)=O)n2)cc1,-76*
O=C(c1ccccc1)c1nn(-c2ccc(Cl)cc2)c(=O)cc1C(F)(F)F,-219*
O=C(O)c1c(-c2ccc(Cl)cc2)cn2ccccc12,-167*
COc1cc2c(cc1NC(=O)c1cccc([N+](=O)[O-])c1)oc1ccccc12,81
O=C(NN(c1ccccc1)c1ccccc1)c1ccc([N+](=O)[O-])o1,-83*
SMILES,aSyn 5UTR act
CCOc1ccc(N(CC(=O)Nc2ccc(OC)cc2)S(C)(=O)=O)cc1,-69*
O=C(/C=C/c1ccccc1)NCCc1c[nH]c2ccccc12,-111*
Cc1ccc(/C=N/NC(=O)c2nn(C)cc2Cl)cc1,-108*
COc1ccc(OC)c(-c2cc(C(=O)Nc3cccc(Cl)c3)no2)c1,-68*
O=C(NC(=S)Nc1ccccc1)c1ccc(Br)o1,-287*
CCN(Cc1ccccc1)c1ccc(/C=C(\C#N)c2ccccn2)cc1,-137*
CCn1c(/C=C/c2ccccc2Cl)nc2ccccc2c1=O,-191*
CCC(=O)Nc1ccc2c(c1)ncn2-c1ccccc1,-75*
COc1cccc(-c2nc(-c3ccccn3)no2)c1,104
Cc1ccc2oc(C(=O)Nc3nnc(C)s3)c(C)c2c1,-68*
O=C(Nc1ccc(N2CCOCC2)c(Cl)c1)c1ccccc1Cl,-66*

# Source: PubChem BioAssay
